Source: PubChem BioAssay (several laboratories)
Most compounds without a hit are left out; they make up all but 3.7% or so of the library.
tim10-1 inh = growth inhibitors of tim10-1 mutant yeast; S. cerevisiae tim10-1 ts strain growth, BacTiter-Glo, 24 h; inhibition, % at 20 µM; 2.2% of 330,000 active; AID 463190;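 active = inhibition of at least 40%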;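 note: mutant grown at 25 °C; 0% = DMSO wells with yeast and 100% = wells holding no yeast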
PfHsp90 yeast 2 = growth inhibition of yeast expressing Plasmodium Hsp90; S. cerevisiae expressing PfHsp90, BacTiter-Glo ATP, 48 h; yeast lacking PDR1 and PDR3 efflux regulators; inhibition, % at 9.4 µM; 0.32% of 310,000 active; AID 504621;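 active = every replicate shows inhibition above about 80%, whatever the replicate mean, limit read from the data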;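 note: 0% = DMSO neutral controls and 100% = 20 µM radicicol positive controls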
NALP3 yeast inh = NALP3 inhibition in yeast. 0.39% of 330,000 active. AID 2825. inhibition, % at 10 µM. Yeast reconstituted NLRP3/ASC/caspase-1, beta-gal luminescence, 24 h;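 active = inhibition of 50% or more; inactive = inhibition below 50%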;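 note: plate controls were induced DMSO wells for no effect and uninduced yeast grown without galactose for full effect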
tim23-1 inh = tim23-1 yeast growth inhibition. AID 463212. inhibition, % at 20 µM. 1.3% of 330,000 active. S. cerevisiae tim23-1 growth, BacTiter-Glo luminescence, 24 h;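 active = growth inhibition of the mutant yeast at or above 50%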;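 note: temperature-sensitive mutant grown at 25 °C; plate controls were DMSO-treated mutant yeast for no effect and medium wells lacking yeast for full effect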
TIM10 inh = inhibits growth of TIM10 yeast strain. 1.4% of 330,000 active. inhibition, % at 10 µM. S. cerevisiae TIM10 strain growth, BacTiter-Glo luminescence, 24 h;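 active = inhibition of 40% or more at the single tested concentration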;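 note: wild-type TIM10 isogenic control strain grown at permissive 25 °C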
tim10-1 confirm = confirmation of tim10-1 mutant yeast growth inhibitors. S. cerevisiae tim10-1 ts strain growth, BacTiter-Glo, 24 h. AID 463213. shares compounds with tim10-1 inh. 56% of 7,400 active. inhibition, % at 20 µM;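 active = inhibition of yeast growth at or above a set limit in either of two repeat tests at 20 µM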;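 note: tim10-1 mutant grown at permissive 25 °C to find synthetic lethal compounds; 0% = DMSO yeast wells and 100% = medium wells without yeast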
* hit, by the source's call; / = no result shown.

SMILES	tim10-1 inh	PfHsp90 yeast 2	NALP3 yeast inh	tim23-1 inh	TIM10 inh	tim10-1 confirm
COc1ccc2oc(=O)c(-c3csc(Nc4cccc(O)c4)n3)cc2c1	45*	103*	14	35	35	37*
S=C(NCCc1cccc(Cl)c1)NC1CCCCC1	40*	-21	31	38	28	25
C/C(=N\Nc1nc(N2CCCCCC2)nc(N2CCCCCC2)n1)c1ccccc1	40*	6	19	36	40	28
Cc1ccc(/C=N/Nc2ncc(Cl)cc2Cl)s1	42*	-7	42	30	19	17
c1ccc2c(c1)OCCOCCOCCOCCOc1ccccc1OCCOCCOCCO2	22	1	-9	29	12	/
COc1ccc(/C=C2\Sc3ccc(C(=O)NC4CC4)cc3N(C)C2=O)cc1OC	2	17	14	16	18	/
O=C(NCc1ccccc1Cl)C1=CC=CN2CCS(=O)(=O)N=C12	-15	32	10	-16	-2	/
O=C(CCNc1ccc(Cc2ccncc2)cc1)c1cccc([N+](=O)[O-])c1	43*	-1	-17	23	31	34*
Cc1cc(C)c(S(=O)(=O)N2CCC(C(=O)NCc3ccncc3)CC2)c(C)c1	0	-7	12	0	17	/
COc1ccc(C(=O)O/N=C(\N)c2ccccc2Cl)cc1OC	63*	21	14	31	29	52*
CCOP(=O)(OCC)/C(=N/OC(=O)c1ccc(Cl)cc1Cl)C(N)=O	15	-23	18	0	10	/
COc1cccc(NC(=O)C2CC2)c1	11	14	16	34	-5	/
C=C1CCN(c2ccc(C(=O)NCc3ccc(OC)cc3)cc2[N+](=O)[O-])CC1	6	/	34	20	12	/
Cc1ccc(CNC(=O)c2ccc(Cl)c(S(N)(=O)=O)c2)n1C	-11	10	24	4	9	/
Oc1ccc(/C=N/Nc2ncc(Cl)cc2Cl)cc1	45*	-14	12	25	22	11
O=C(c1csc2c1CCCC2)N1CCN(c2ccc(F)cc2)CC1	43*	/	-15	37	9	31
Cc1ccc(S(=O)(=O)N2CCCC2C(=O)Nc2nc3ccccc3s2)cc1 (stereo not given)	24	26	2	50	9	/
N#CC1=C(N)Oc2n[nH]c(-c3cccs3)c2C1c1ccncc1 (stereo not given)	5	0	0	13	-2	/
Cc1ccc(NC(=O)COC(=O)c2ccccc2-c2nc3ccccc3s2)c(C)c1	39	4	10	15	9	/
CCOC(=O)c1nnc(-c2ccc(C)cc2)nc1Oc1ccc(Cl)cc1Cl	50*	14	25	43	17	31*
OC(COc1ccc2ccccc2c1Br)Cn1cnc(-c2ccccc2)c1 (stereo not given)	43*	-25	11	8	-6	44*
CN(C)c1nc(OCCNC(=O)COc2ccc(Cl)cc2Cl)nc(N(C)C)n1	44*	/	2	17	14	15
Cc1ccc(C2C3=C(CC(C)(C)CC3=O)NC3=C2C(=O)c2ccccc23)cc1 (stereo not given)	30	-2	21	25	15	/
Fc1cccc(F)c1/C=C/c1ccc2ccccc2n1	17	15	8	25	7	/
COc1cc(-c2nnc(SCC(=O)NC3CCCC3)n2C)cc(OC)c1O	-22	1	20	5	7	/
SMILES	tim10-1 inh	PfHsp90 yeast 2	NALP3 yeast inh	tim23-1 inh	TIM10 inh	tim10-1 confirm
CN(C)S(=O)(=O)c1ccc(C(=O)OCC(=O)N2CC3(C)CC2CC(C)(C)C3)cc1 (stereo not given)	14	3	18	16	15	/
N=C(N)c1ccc(Cl)cc1	-6	8	5	4	16	/
Cn1c(NCCCO)nc2c(c1=O)C1(CCCCC1)Cc1ccccc1-2	54*	21	5	50	30	38*
CCOc1ccc(N2CC(C(=O)N3CCCc4ccccc43)CC2=O)cc1 (stereo not given)	41*	-1	8	35	14	20
O=c1c2ccccc2n(Cc2cccc(F)c2)c(=O)n1C1CCCC1	35	10	10	33	25	/
Cc1cccc(-n2c(-c3csc(C)c3)n[nH]c2=S)c1	41*	5	12	19	7	14
S=c1[nH]nc(-c2ccccc2)n1/N=C/c1ccc(-c2ccccc2Cl)o1	45*	-31	9	31	25	22
Cc1sc2ncnc(N3CCN(CCOc4ccc(Cl)cc4)CC3)c2c1C	45*	-10	12	31	27	32*
COc1ccc(C(=O)N2CCC(c3ccccc3)CC2)c(OC)c1OC	33	/	-15	27	7	/
COc1ccc(CN(C2CCCC2)S(=O)(=O)c2ccc(-n3cnnn3)cc2)cc1	40*	-17	14	34	34	35*
CC(=O)/C=C\c1cn(-c2ncc(C(F)(F)F)cc2Cl)c2ccccc12	25	/	10	43	7	/
CC1(C)CC(=O)C2=C(C1)Nc1ccccc1NC2c1ccc(F)cc1 (stereo not given)	-1	-2	-1	4	6	/
O=C(C1CCCN(c2ncnc3c2nc2n3CCCCC2)C1)N1CCN(c2cccc(Cl)c2)CC1 (stereo not given)	41*	-2	28	24	8	4
COc1ccc(C2=NS(=O)(=O)N(C)C(C(=O)Nc3ccc(C(C)=O)cc3)=C2)cc1OC	19	-17	0	11	-2	/
Cc1cc(=O)oc2cc(OCc3nnc(-c4ccccc4Br)o3)ccc12	44*	-31	27	18	25	21
CC1CCCCC12NC(=O)N(CC(=O)NNC(=O)c1ccc(Br)cc1)C2=O (stereo not given)	-22	0	4	-1	-1	/
COc1cc(CN(C(C)=O)c2ccccc2C(=O)O)ccc1[N+](=O)[O-]	/	-3	/	/	/	/
Cc1cc(Cl)ccc1OCCCC(=O)N1CCOCC1	42*	/	13	19	8	29
Cc1c(/C=N/NC(=O)CNc2ccccc2)c2ccccn2c1C(=O)c1ccc(Cl)cc1	7	14	11	26	15	/
Cn1cc(Cl)c(C(=O)Nc2nc3ccccc3s2)n1	44*	-11	30	40	31	21
CC(C)(C)[C@H]1CCC(=O)N([C@H](CN=[N+]=[N-])Cc2ccccc2)CC1	41*	-12	1	36	19	24
Cc1cc(NS(=O)(=O)c2ccc(C3CCCCC3)cc2)no1	41*	-134	22	35	13	20
CCCN(CCC)C(=O)C(c1ccccc1)C1(O)CCCCC1 (stereo not given)	/	-15	/	/	/	/
O=C1NC(c2ccc(Br)cc2)=N/C1=C/c1ccco1	15	2	8	13	8	/
Cc1cc(/C=C(\C#N)C(=O)NCc2ccco2)c(C)n1C1CCCC1	46*	-9	10	37	-5	31
O=S(=O)(c1ccc(Oc2ncnc3scc(-c4ccccc4)c23)cc1)N1CCOCC1	29	-30	16	32	9	/
Cc1cccn2c(=O)c3cc(C(=O)NC4CCCC4)c(=N)n(Cc4ccc(F)cc4)c3nc12	43*	-8	7	19	13	-18
